A word on the inhibition: it is the change of the read-out against control, counted positive when it falls.

We go through five compounds from PubChem BioAssay.

Test [1] in a line: inhibitors of TNFa-induced NFkB p65 translocation, primary screen, imaging, HUVEC, MLSMR starter and 10KST1 sets (AID 438;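 active = inhibition above 20% together with a positive visual image hit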;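 note: compound added about 3h40 before a 20 min TNFalpha stimulation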;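 for inhibition: signal is the nuclear over cytoplasmic p65 intensity ratio per well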). Particulars: HUVEC TNFa-induced p65 nuclear translocation; cell count: measured here: nuclei count (cytotoxicity indicator), at 2.08 µM; inhibition: at 2 µM, stronger effect = higher value, 0% TNFa-plus-vehicle, 100% no-TNFa wells.
A short description of test [2]: reduction of polyQ htt aggregates in cells – imaging, exon1htt(103Q)mCFP cells, high-content imaging, primary screen (AID 483;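 active = visual image review flags a hit and inhibition of aggregation exceeds 20%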;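 note: compound exposure lasted 3 days before fixation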;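 for nuclei count: percent of the per-plate median nuclei count of sample wells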). Particulars: exon1htt(103Q)mCFP cell line, aggregate imaging, at 2 µM; inhibition of aggregation: stronger effect = higher value; nuclei count: measured here: cell count, toxicity.
The nature of test [3]: endothelial E-selectin expression blockers – imaging, HUVEC, immunofluorescence, MLSMR starter and 10KST1 sets, primary screen (AID 487;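 active = visually confirmed hit in the image check and inhibition above 20%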;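 for inhibition: signal is fraction of cell area covered by stained E-selectin grains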;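 for nuclei count: 100% = median nuclei count of all wells on the same plate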). Particulars: HUVEC TNFalpha-induced E-selectin immunofluorescence imaging, at 2 µM; inhibition: stronger effect = higher value; nuclei count: measured here: cell number, toxicity.
Test [4] in a line: Primary imaging screen for DUSP6 inhibitors that restore phospho-Erk in transfected HeLa cells, chemical complementation (AID 609;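 active = compounds giving at least 50% inhibition in the cell-based MKP-3 phosphatase rescue imaging test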;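 for inhibition: phospho-Erk level distribution per well compared with pooled transfected vehicle control wells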). To be noted: HeLa MKP-3 transfected, phospho-Erk imaging KS statistic, at 10 µM, cells stimulated with TPA for 15 min.
The target of test [5] is Dual specificity protein phosphatase 6 (Homo sapiens) (UniProt Q16828). The description is as above. Particulars: HeLa MKP-3 transfected, phospho-Erk imaging KS statistic; at 10 µM; stronger effect = higher value; cells stimulated with TPA for 15 min.
Chain of Dual specificity protein phosphatase 6 (Homo sapiens) (Q16828 whole entry, looked up): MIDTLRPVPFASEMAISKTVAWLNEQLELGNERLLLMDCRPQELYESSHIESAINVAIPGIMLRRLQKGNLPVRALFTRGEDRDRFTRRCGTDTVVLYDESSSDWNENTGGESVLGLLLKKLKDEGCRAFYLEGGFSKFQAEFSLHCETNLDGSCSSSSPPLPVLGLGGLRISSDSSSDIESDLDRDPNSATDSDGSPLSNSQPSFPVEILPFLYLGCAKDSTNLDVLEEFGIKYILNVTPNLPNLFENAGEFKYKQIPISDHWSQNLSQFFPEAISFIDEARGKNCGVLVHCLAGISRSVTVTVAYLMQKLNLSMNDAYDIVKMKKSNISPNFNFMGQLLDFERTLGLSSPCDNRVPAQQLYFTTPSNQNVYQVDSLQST
Test [6] addresses Voltage-gated potassium channel subunit beta-2 (Rattus norvegicus) (UniProt P62483). Kind of test: inhibitors of rat Kvbeta2 reductase activity – biochemical, NADPH fluorescence, primary screen (AID 622;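 active = fluorescence slope higher than the sample average by over 3 SD, cut at about -0.22 in these data, passing the limit was not always enough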;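 note: slope of raw intensity against log time taken from 70 to 1610 s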). Particulars: recombinant KvBeta, 4-cyanobenzaldehyde reduction, at 10 µM, stronger effect = higher value.
Test [7] shares this target. Nature of the test: enhancers of rat Kvbeta2 NADPH turnover – biochemical, NADPH fluorescence, primary screen (AID 623;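 active = NADPH fluorescence slope more negative than the mean of all samples by about 3 SD, 99.7% confidence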;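 note: fluorescence intensity change per second fitted from 20 to 320 s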). To be noted: Recombinant KvBeta, NADPH fluorescence decrease slope, 10 min; at 10 µM; stronger effect = lower value.
Test [8] deals with Alpha-2C adrenergic receptor (Homo sapiens) (UniProt P18825). Kind of test: compounds altering alpha2C-coupled GIRK flux – cell-based, HEK293 alpha2C/GIRK1/2, thallium flux, primary screen (AID 624;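 active = fluorescence slope after compound addition differing from the mean of all screened samples at 99.7% confidence, in either direction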;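 note: slope of fluorescence ratio to pre-addition baseline per second over 15 to 24 s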). To be noted: thallium flux BTC fluorescence, at 10 µM, actives lie on both sides.
Chain of Alpha-2C adrenergic receptor (Homo sapiens) (P18825 whole entry, looked up): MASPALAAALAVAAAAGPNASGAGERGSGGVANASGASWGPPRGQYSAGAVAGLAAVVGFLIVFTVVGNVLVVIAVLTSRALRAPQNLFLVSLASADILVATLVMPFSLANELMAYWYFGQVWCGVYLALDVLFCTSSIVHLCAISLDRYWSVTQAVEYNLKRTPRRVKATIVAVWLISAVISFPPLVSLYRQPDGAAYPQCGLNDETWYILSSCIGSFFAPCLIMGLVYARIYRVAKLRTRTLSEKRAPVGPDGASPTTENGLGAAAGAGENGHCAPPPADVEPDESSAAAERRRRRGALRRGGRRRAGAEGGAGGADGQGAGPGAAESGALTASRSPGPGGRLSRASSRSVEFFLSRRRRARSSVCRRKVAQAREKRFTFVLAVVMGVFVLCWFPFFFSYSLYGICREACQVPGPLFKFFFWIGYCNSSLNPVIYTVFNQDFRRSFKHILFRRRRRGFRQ
Test [9] is described as follows: inhibitors of larval lipid processing in zebrafish, primary screen, whole organism, PED6 fluorescence, gall bladder and intestine (AID 686;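 active = a full or partial loss of lipid-probe fluorescence in the fish gall bladder, intestine or both, judged by eye; inactive = no fluorescence loss, or compound toxic to the fish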;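 note: larvae 5 to 7 days old with five fish per well; signal comes from phospholipase A2 cleavage of quenched PED6 carried via bile; overnight exposure to compound and PED6 before scoring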). To be noted: Zebrafish larvae PED6 lipid processing, fluorescence scoring; screened at 20 µM (by protocol).
A short description of test [10]: loss of swimming-algae plug formation – whole organism, Chlamydomonas reinhardtii, WT vs cilia-less mutant, absorbance, 96-well, primary screen (AID 463189).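 Note: 0% = wild type cc124 cells in DMSO and 100% = ciliumless bld1 mutant cells.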 Particulars: Chlamydomonas reinhardtii gravitaxis, OD600 absorbance, 2 days; at 10 µM; stronger effect = higher value.
Test [11] is described as follows: blockers of RIG-like receptor reporter activation – cell-based, Sendai virus stimulus, luciferase, 10K MLSCN set, TLR/RLR signaling modifier project, primary screen (AID 602276;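 active = inhibition at or above 50% at 10 µM; inactive = inhibition below 50%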;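 note: firefly luciferase from ISG56 promoter only with Renilla not read in this screen; 0% = Sendai virus plus DMSO and 100% = medium plus DMSO without virus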). To be noted: HEK293 RL24 IRF3 luciferase reporter, at 10 µM, stronger effect = higher value.
A short description of test [12]: TLR3 IRF3 reporter activation blockers – cell-based, poly I:C stimulus, luciferase, 10K MLSCN set, primary screen (AID 602277;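 active = inhibition of the reporter signal at or above 50%; inactive = inhibition below 50%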). To be noted: HEK293-TLR3 RL24 IRF3 luciferase reporter, at 10 µM, stronger effect = higher value. For orientation: Reporter assays use an easily measured gene product as a stand-in for the process of interest.
Where [13] appears, read: measured here: cell density z-score.
The mark [14] stands for this setting: measured here: nuclear c-Myc green intensity z-score.
Where [15] appears, read: measured here: nuclear pErk red intensity z-score, stronger effect = higher value.

Molecules are shown by their SMILES. “And” between values parts separate entries of the source, which are not always exact repeats. Equal values may be shown once. The source made the active and inactive calls.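 Rule for the calls, unless noted: active = inhibition at or above 50% relative to wild type and mutant plate controls; inactive = inhibition below 50%.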

Chain of Voltage-gated potassium channel subunit beta-2 (Rattus norvegicus) (P62483 whole entry, looked up): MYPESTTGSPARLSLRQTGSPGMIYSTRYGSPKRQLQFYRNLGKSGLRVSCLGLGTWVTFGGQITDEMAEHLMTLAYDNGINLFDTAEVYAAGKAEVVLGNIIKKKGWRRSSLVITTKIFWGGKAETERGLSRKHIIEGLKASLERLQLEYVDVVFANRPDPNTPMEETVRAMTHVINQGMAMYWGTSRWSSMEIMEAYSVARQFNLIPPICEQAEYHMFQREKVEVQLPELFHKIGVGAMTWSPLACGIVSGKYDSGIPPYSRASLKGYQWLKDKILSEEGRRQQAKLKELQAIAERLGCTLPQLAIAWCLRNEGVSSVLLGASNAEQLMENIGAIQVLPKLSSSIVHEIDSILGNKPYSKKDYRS

Regarding `CC(=O)OCC(=O)[C@@]1(OC(C)=O)[C@@H](C)C[C@H]2[C@@H]3C[C@H](F)C4=CC(=O)C=C[C@]4(C)[C@@]3(F)[C@@H](O)C[C@@]21C`, in [1], the cell count is 659. Besides, the inhibition in test [1] was -5.5% (inactive); in [3], -71.2% (inactive); in test [5], 29.1% (inactive); in [10], 3.31% (inactive); in test [11], 4.93% (inactive); in test [12] it was 44.4% (inactive). Moreover, in test [2], the inhibition of aggregation was -7.2% (inactive). Besides, the nuclei count is 68.3% in test [2] and 116% in [3]. Moreover, the z-score in test [4] (setting [13]) is 1.64; in test [4] (setting [14]) it was -1.42; in test [4] (setting [15]) it was -1.55. Besides, the fluorescence slope in test [6] was -0.482 (inactive). Besides, the NADPH fluorescence slope in [7] is -7.3e-05 (inactive). In addition, the slope in test [8] was 0.00497 (inactive). Also, the result in [9] was inactive.
Turning to `Cn1nnnc1SCC1=C(C(=O)O)N2C(=O)[C@@H](NC(=O)[C@H](O)c3ccccc3)[C@H]2SC1`, in test [1], the cell count stood at 634. In addition, the inhibition was -4% (inactive) in test [1]; -44% (inactive) in [3]; 11.3% (inactive) in [5]; 22.9% (inactive) in [10]; 10.3% (inactive) in test [11]; 42% (inactive) in test [12]. Moreover, the inhibition of aggregation in test [2] is -4.8% (inactive). Also, the figures for the nuclei count in test [2] and in test [3] were 106% and 107%, respectively. Further, the z-score in [4] (setting [13]) is 1.21; in [4] (setting [14]) it was 1.9; in test [4] (setting [15]), -1.92. Besides, the fluorescence slope in test [6] was -0.45 (inactive). Besides, the NADPH fluorescence slope in test [7] was -5.3e-05 (inactive). Moreover, in [8], the slope was 0.00577 (inactive). The outcome in [9] was inactive.
As for `CC(C)(Oc1ccc(CCNC(=O)c2ccc(Cl)cc2)cc1)C(=O)O`, the cell count in test [1] stood at 649. In addition, the inhibition in test [1] is -3% (inactive); in test [3], -101% (inactive); in test [5] it was 15.3% (inactive); in test [10], 39.4% (inactive); in test [11], 9.06% (inactive); in [12] it was 22.2% (inactive). Further, in test [2], the inhibition of aggregation is 5.2% (inactive). The nuclei count worked out at 107% in [2] and 135% in test [3]. Moreover, the z-score in test [4] (setting [13]) was -0.113; in [4] (setting [14]), -1.08; in test [4] (setting [15]) it was -0.613. In addition, the fluorescence slope in [6] is -0.452 (inactive). Moreover, the NADPH fluorescence slope in [7] was -4.1e-05 (inactive). The slope in [8] is 0.00448 (inactive). Besides, in [9], the result was inactive.
On to `CCN(CC)c1ccc2c(C)c(-c3ccc(N)cc3)c(=O)oc2c1`, for which the cell count in [1] turned out to be 446. Besides, the inhibition is -5% (inactive) in test [1]; 25% (inactive) in [3]; -4.78% (inactive) in test [5]; 55.8% (active) in test [10]; -44% (inactive) in [11]; -91% (inactive) in [12]. For the same compound, the inhibition of aggregation in [2] was 6.3% (inactive). The nuclei count in [2] is 98.2%; in test [3], 149%. The z-score was 0.788 in test [4] (setting [13]), 0.208 in [4] (setting [14]) and -0.594 in [4] (setting [15]). For the same compound, the fluorescence slope in [6] was -0.133 (active). Besides, in test [7], the NADPH fluorescence slope was 0 (inactive). Moreover, the slope in test [8] was 0.00526 (inactive). Further, the compound was called inactive in [9].
For the compound `Cc1ccccc1C(OCCN(C)C)c1ccccc1` (stereo not given), the cell count in [1] worked out at 644. Moreover, the inhibition was -4.5% (inactive) in [1]; -41.9% (inactive) in test [3]; -0.828% (inactive) in [5]; 24.9% (inactive) and 29.3% (inactive) in test [10]; 22.3% (inactive) in [11]; 42.3% (inactive) in test [12]. The inhibition of aggregation in [2] was -3% (inactive). Further, the nuclei count in [2] came out at 89%; in [3] it was 103%. The z-score in [4] (setting [13]) is -0.367; in test [4] (setting [14]), -1.7; in test [4] (setting [15]), 0.158. Moreover, the fluorescence slope in [6] is -0.48 (inactive). For the same compound, in test [7], the NADPH fluorescence slope was -2.2e-05 (inactive). For the same compound, the slope in test [8] was 0.00302 (inactive). Further, in [9], the call was inactive.
